This is a sample that favours compounds with a hit; in the whole collection about 2% have one here.
ID4 SMM = binders of human ID4 protein; small molecule microarray, Flag-ID4 binding, fluorescence F/B; calls only; hit rate 1.2% among 31,000; call rule not given here;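 note: a binder raises fluorescence above local background on the spot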
Target sequence (P47928 whole entry, looked up): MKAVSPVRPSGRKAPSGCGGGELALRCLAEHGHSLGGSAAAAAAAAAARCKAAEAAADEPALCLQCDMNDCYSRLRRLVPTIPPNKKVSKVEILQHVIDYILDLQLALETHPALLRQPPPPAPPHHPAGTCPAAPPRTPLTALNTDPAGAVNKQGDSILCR
STK33 kin inh = human STK33 kinase inhibition | Q9BYT3 | ADP-Glo luminescence, MBP substrate | inhibition, % at 12.5 µM | hit rate 0.44% among 27,000; in the data active = inhibition above about 20%; inconclusive = no clear call, values can overlap the other calls
mut p53 react = restores mutant p53 pathway signaling in SW480 cells; SW480 PUMA-promoter luciferase, p53 mutant reactivation; activation, % at 9.98 µM; hit rate 1.5% among 28,000; in the data active = activation above about 52%; inconclusive = no clear call, values can overlap the other calls
Numbers stand for hits; i = inactive; ? = inconclusive; nt = no result given; + = active, no number.

SMILES | ID4 SMM | STK33 kin inh | mut p53 react
O=C(COc1cccc(-c2cnc3ccccc3n2)c1)c1ccccc1 | i | i | i
COc1ccc(Cl)cc1NC(=O)CSc1nnc(-c2cc3cc(Br)ccc3o2)n1C | i | i | 51.8
CS(=O)(=O)N(CC(=O)Nc1ccccc1C(=O)O)c1cccc(C(F)(F)F)c1 | i | i | i
O=C(NC(Cc1ccc(O)cc1)C(=O)O)c1ccccc1 (stereo not drawn) | + | i | i
N#C/C(=C\c1ccc(O)c(O)c1)C(=O)c1ccc(O)c(O)c1 | i | 31 | i
Cc1ccccc1OC(C)c1nc(-c2ccccn2)no1 (stereo not drawn) | i | i | 116.4
O=C(OC[C@]12O[C@H]1[C@@H](O)[C@@H]1C=CO[C@@H](O[C@@H]3O[C@H](CO)[C@@H](O)[C@H](O)[C@H]3O)[C@@H]12)c1ccccc1 | nt | i | nt
O=C(CSc1nc2c(c(C(F)(F)F)n1)CCCC2)Nc1ccccc1 | i | i | i
CN(C)c1ccc(/C=C2/C(=O)Nc3ccccc32)cc1 | nt | 34 | i
CCN1C(=O)c2cccc3c(S(=O)(=O)N4CCCC4C(=O)O)ccc1c23 (stereo not drawn) | + | i | i
Cc1ccc(-c2nnc(SCc3ccccc3C#N)n2-c2ccccc2)cc1Cl | i | i | 84
CCOC(=O)c1cnc(C(F)(F)F)nc1Sc1n[nH]c(-c2cccs2)n1 | nt | i | nt
OC(COc1ccccc1Cl)Cn1nnc2ccccc21 (stereo not drawn) | i | i | 66
CS(=O)(=O)N(CC(=O)Nc1ccc(C(F)(F)F)cc1)c1cccc([N+](=O)[O-])c1 | i | i | i
CN1C(=O)c2ccccc2NC(=O)/C1=C\c1ccccc1 | nt | i | i
CC(Sc1ncnc2sc(-c3ccccc3)cc12)C(=O)Nc1cc(Cl)ccc1Cl (stereo not drawn) | i | i | i
O=C(NC1CCN(Cc2ccccc2)CC1)c1ccc(NS(=O)(=O)c2cccs2)cc1 | + | nt | i
COc1cc(C)c2c(c1C=O)Oc1c(c(C)c(O)c3c1C(O)OC3=O)OC2=O (stereo not drawn) | i | i | nt
O=[N+]([O-])c1cccc(COc2ccc(-c3cnc4ccccc4n3)cc2)c1 | i | i | 63
CCOC(=O)c1ccc(-n2c(C)cc(C=C3C(=O)NC(=S)NC3=O)c2C)cc1 | nt | i | nt
Cc1cccc(C)c1OCC(=O)NCc1cccnc1 | i | i | i
O=C(CCN1C(=O)c2ccccc2C1=O)Nc1ccc(-c2nc3ccccc3o2)cc1 | i | i | i
COC(=O)c1ccccc1NC(=O)Cn1nc([N+](=O)[O-])c(Br)c1C | i | i | i
COc1cc(N)c(Cl)cc1C(=O)NC1CCN(Cc2ccccc2)CC1 | nt | i | nt
Brc1c(Br)c(Br)c2n[nH]nc2c1Br | i | 20 | nt
SMILES | ID4 SMM | STK33 kin inh | mut p53 react
NS(=O)(=O)c1ccc(N=Cc2c(O)[nH]c3ccccc23)cc1 | nt | 94 | i
CCOC(=O)c1cccc(NC(=O)COc2ccc(Br)cc2)c1 | i | i | i
O=[N+]([O-])c1ccc2nc(CSc3ncnc4ccccc34)[nH]c2c1 | i | i | i
Cc1cc(O)c(C=O)c2c1C(=O)Oc1c(C)c(O)c3c(c1O2)C(O)OC3=O (stereo not drawn) | nt | 59 | nt
Cc1ccc(C)c(N2CCN(C(=O)CN3CC(c4ccccc4)CC3=O)CC2)c1 (stereo not drawn) | i | nt | i
O=C(NC(Cc1ccc(F)cc1)C(=O)O)c1ccccc1 (stereo not drawn) | i | i | i
C=CCSc1n[nH]c(-c2ccc(C(F)(F)F)cc2)n1 | i | nt | 111.0
Cc1ccccc1OCC(=O)Nc1cccc(NC(=O)C(C)C)c1 | i | i | 62
COc1ccc(-n2c(SCc3nc4ccccc4s3)nnc2-c2cccnc2)cc1 | i | i | i
CCCC(=O)n1nc(-c2ccc(Cl)cc2)nc1NCc1ccco1 | i | i | 107
COc1cc(-c2nc3sc4c(c3c(=O)[nH]2)CCCC4)cc(Br)c1OCC(=O)O | + | i | i
COc1ccc(-c2nnc(SCC(=O)Nc3ccc4cn[nH]c4c3)n2-c2ccc(Cl)cc2)cc1 | i | i | i
O=C1c2ccccc2C(=O)N1CCCc1nc(-c2ccccn2)no1 | i | i | i
COc1ccc(CN(C)C[C@@H]2Oc3ccc(NC(=O)Cc4cn(C)c5ccccc45)cc3C(=O)N([C@@H](C)CO)C[C@@H]2C)cc1 | + | i | i
COc1ccc(-c2nc(SCC(=O)Nc3cccc(C(F)(F)F)c3)n[nH]2)cc1 | i | i | i
O=C1CC(c2ccccc2)Oc2ccc(Cl)cc21 (stereo not drawn) | nt | i | nt
CCOC(=O)c1c(NC(=S)N(C)Cc2c(C)nn(C)c2C)sc2c1CCCCCC2 | + | i | i
O=C(/C=C/c1ccc(O)cc1)c1ccc(O)cc1O | nt | 49.6 | nt
O=C(NCc1ccco1)c1ccccc1NC(=O)C1CC(=O)N(c2ccc(Cl)cc2)C1 (stereo not drawn) | i | i | i
CC(Oc1ccc(Cl)cc1Cl)C(=O)Nc1cccc(-c2nc3ccccc3o2)c1 (stereo not drawn) | i | i | i
CCOC(=O)c1cc(C#N)c(Oc2ccc(C)cc2)nc1C(F)(F)F | nt | i | nt
Cn1c(NCCCN)nc2c1c(=O)n(Cc1ccccc1Cl)c(=O)n2C | + | i | i
CC(Oc1ccc(C(C)(C)C)cc1)c1nc(-c2ccccn2)no1 (stereo not drawn) | i | i | i
CN1CCN(C2=Cc3ccccc3Oc3ccc(Cl)cc32)CC1 | i | i | nt
CCOC(=O)C1=C(C)NC(=S)NC1c1cc(I)c(OCC#N)c(OC)c1 (stereo not drawn) | i | i | i
SMILES | ID4 SMM | STK33 kin inh | mut p53 react
CN1c2ccccc2Oc2nnc(N3CCN(c4ccccc4)CC3)cc21 | i | nt | 95
O=C(Cn1cnc2ccccc2c1=O)Nc1ccc(Cl)c(Cl)c1 | i | i | i
N#C/C(=C/c1ccc(O)c(O)c1)C(=O)Nc1ccccc1 | i | nt | ?
CC(=O)Nc1ccc(OCC(O)CNC(C)C)cc1 (stereo not drawn) | + | i | i
Cc1ccc(C)c(OCC(=O)Nc2cccc(-c3nc4ccccc4o3)c2)c1 | i | i | i
Cc1ccc(C(C)C)c(OCC(=O)Nc2cccc3ncccc23)c1 | i | i | i
O=C(CSc1nc(-c2ccccc2)cc(=O)[nH]1)Nc1ccccc1 | i | i | i
COC(=O)c1c(NC(=S)NCc2ccccn2)sc2c1CCC2 | i | i | 68.2
O=C(NCc1ccco1)c1cccc(NC(=O)c2ccc(Br)cc2)c1 | i | i | i
Cc1cc(C)nc(NS(=O)(=O)c2ccc(NC(=O)c3ccc(-c4ccccc4)cc3)cc2)n1 | i | i | i
CN(c1cccc(NS(=O)(=O)c2ccc3c(c2)OCCO3)c1)S(C)(=O)=O | i | i | i
COc1cc(NC(=O)CCN2C(=O)c3ccccc3C2=O)cc(OC)c1 | i | i | i
Cn1c(SCC(=O)Nc2ccccc2C(F)(F)F)nnc1-c1ccc(NC(=O)c2ccc(F)cc2)cc1 | i | i | i
Cc1nnc(SCc2cc(=O)[nH]c(Nc3nc(C)c4ccccc4n3)n2)s1 | i | i | i
COc1ccc(CN2C(=O)C(O)(CC(=O)c3ccc(Cl)s3)c3ccccc32)cc1OC (stereo not drawn) | i | i | i
C[C@H](CO)N1C[C@H](C)[C@@H](CN(C)S(=O)(=O)c2ccc(Cl)cc2)Oc2ccc(NC(=O)NC3CCCCC3)cc2C1=O | + | nt | i
O=C(O)CCNC(=O)c1ccccc1 | i | i | nt
COc1ccc(S(=O)(=O)N(C)C[C@@H]2Oc3ccc(NC(=O)CCCN(C)C)cc3C(=O)N([C@H](C)CO)C[C@@H]2C)cc1 | i | nt | i
O=C(Cn1c(=O)oc2ccccc21)Nc1sc2c(c1C(=O)O)CCCC2 | + | i | i
Cn1c(SCC(=O)Nc2ccc(Cl)cc2Cl)nnc1-c1ccc(Br)cc1 | i | i | i
O=C(CSc1nnc(-c2ccccc2)o1)Nc1cccc(Br)c1 | i | i | 102

From PubChem BioAssay
